# Results filed as inconclusive are left out. The source made the active and inactive calls. Calls follow the shape of the dose curve; as a rule, active = well fitted inhibition curve with a large enough effect; inconclusive = small, poorly fitted or top-dose-only effect; inactive = flat fitted curve, though single readings scatter.
# Biological target: Ubiquitin carboxyl-terminal hydrolase 2 (Homo sapiens) (UniProt O75604)
# Test: qHTS for Inhibitors of Ubiquitin-specific Protease USP2a Using CHOP2 as the Reporter: K484 Substrate (AID 652173);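 also: cleavage of internally quenched K48 di-ubiquitin substrate measured as rising fluorescence over time; nearly all actives have a fitted effect of over 70% in size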
# Conditions: USP2 cleavage of DiUb K48 IQF substrate, fluorescence; series mostly up to 57.5 µM
# In short: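 USP2 (dispensed at 5 nM) was pinned with compounds, then DiUb K48 internally quenched fluorescent substrate (dispensed at 100 nM) was added. The buffer was 20 mM Tris pH 8, 2 mM beta-mercaptoethanol and 0.05% CHAPS. Cleavage was read kinetically as rising fluorescence, Ex 525/Em 598.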
# Potency is read from the fitted curve at half-maximal effect.
# Sequence of Ubiquitin carboxyl-terminal hydrolase 2 (Homo sapiens) (O75604 whole entry, looked up): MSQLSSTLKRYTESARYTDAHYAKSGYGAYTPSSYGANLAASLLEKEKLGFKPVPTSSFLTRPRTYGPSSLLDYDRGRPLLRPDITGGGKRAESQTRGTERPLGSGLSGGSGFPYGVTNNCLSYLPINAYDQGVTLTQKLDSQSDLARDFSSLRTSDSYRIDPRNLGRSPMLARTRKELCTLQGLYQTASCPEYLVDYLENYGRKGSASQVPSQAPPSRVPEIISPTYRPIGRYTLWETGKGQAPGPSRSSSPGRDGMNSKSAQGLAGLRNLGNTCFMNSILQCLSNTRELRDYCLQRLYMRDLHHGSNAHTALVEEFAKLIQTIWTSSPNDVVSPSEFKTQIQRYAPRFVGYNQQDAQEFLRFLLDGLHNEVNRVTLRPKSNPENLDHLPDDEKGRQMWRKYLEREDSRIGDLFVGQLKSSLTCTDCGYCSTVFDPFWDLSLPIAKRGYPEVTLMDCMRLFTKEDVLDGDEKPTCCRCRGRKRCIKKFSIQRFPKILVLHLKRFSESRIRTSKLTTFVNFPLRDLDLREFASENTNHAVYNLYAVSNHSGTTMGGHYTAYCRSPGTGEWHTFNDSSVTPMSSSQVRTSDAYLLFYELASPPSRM
row,Compound,Potency
1,Cc1ccc(S(=O)(=O)Nc2cnccc2C(=O)Nc2nc3ccccc3s2)cc1,3.43 µM (active)
2,O=C(O)C1CCC(C(=O)Nc2ccc([S+](=O)([O-])Nc3nccs3)cc2)CC1 (configuration not stated),inactive
3,Cc1ccc(S(=O)(=O)Nc2cnccc2C(=O)Nc2nc(-c3nc4ccccc4s3)cs2)cc1,1.72 µM (active)
4,O=C(Nc1ccc(S(=O)(=O)Nc2nccs2)cc1)c1ccnc2ccccc12,21.7 µM (active)
5,O=C(Nc1nc(-c2ccccc2)cs1)c1ccncc1NS(=O)(=O)c1ccc(C(F)(F)F)cc1,3.06 µM (active)
6,O=C(Nc1nc(-c2ccccc2)cs1)c1ccncc1NS(=O)(=O)c1cccs1,3.43 µM (active)
7,COc1ccc(S(=O)(=O)Nc2cnccc2C(=O)Nc2nc(-c3ccccc3)cs2)cc1,3.85 µM (active)
8,Cn1cnc(S(=O)(=O)Nc2cnccc2C(=O)Nc2nc(-c3ccccc3)cs2)c1,19.3 µM (active)
9,COc1ccccc1S(=O)(=O)Nc1cnccc1C(=O)Nc1nc(-c2ccccc2)cs1,13.7 µM (active)
10,O=C(Nc1nc(-c2ccccc2)cs1)c1ccncc1NS(=O)(=O)c1c(F)cc(F)cc1F,3.43 µM (active)
11,O=C(Nc1nc(-c2ccccc2)cs1)c1ccncc1NS(=O)(=O)c1ccc(F)cc1Cl,1.93 µM (active)
12,CC(C)Cc1ccc(-c2csc(Nc3ccc(S(=O)(=O)Nc4nccs4)cc3)n2)cc1,5.44 µM (active)
13,Cc1ccc(S(=O)(=O)Nc2cnccc2C(=O)Nc2ccc(C#N)cc2)cc1,21.7 µM (active)
14,O=C(Nc1nc(-c2ccccc2)cs1)c1ccncc1NS(=O)(=O)c1cccc(Cl)c1,3.85 µM (active)
15,O=C1CCCc2cc(S(=O)(=O)Nc3cnccc3C(=O)Nc3nc(-c4ccccc4)cs3)ccc2N1,7.69 µM (active)
16,Cc1ccc(S(=O)(=O)Nc2cnccc2C(=O)Nc2nc(-c3ccc(Cl)cc3)cs2)cc1,2.17 µM (active)
17,Cc1ccc(S(=O)(=O)Nc2cnccc2C(=O)Nc2nc(-c3cnn(C)c3)cs2)cc1,8.63 µM (active)

# From PubChem BioAssay (NCATS)
